From PubChem BioAssay AID1566 (Sanford-Burnham Center for Chemical Genomics, 2009)
Hit rate of the full screen: of about 290,000 compounds, about 1,800 (0.62%) were called active. For the sample, actives were picked, then their nearest neighbours and some compounds at random. A number with no mark means an inactive call. Rule as the data show it: active = inhibition above about 50%; inactive = the rest.

experiment: inhibition of NOD2-driven NF-kB reporter – cell-based, luminescence, uHTS, HEK293 (AID 1566); settings: HEK293 NOD2/NF-kB luciferase reporter, at 4 µM, hits give high values

Structure (SMILES)	inhibition
COC(=O)C1=C(C)N(CCc2ccc(OC)cc2)C(=O)C1	-0.9%
O=C(Nc1nc2ccc(F)cc2s1)c1ccccn1	82.1% (active)
CC(=O)NS(=O)(=O)c1ccc(NS(=O)(=O)c2ccc3ccccc3c2)cc1	0.7%
COc1ccc(-c2csc(NC(=O)Cc3cc(OC)c(OC)c(OC)c3)n2)cc1OC	22.7%
Cc1ccc(C)c(C(=O)CSc2n[nH]c(-c3ccncc3)n2)c1	11%
CCCCn1c(N)c(N(CCOC)C(=O)c2ccc(Cl)c(S(=O)(=O)N3CCCC3)c2)c(=O)[nH]c1=O	-2.8%
CCN(CC)c1ccc(/C=N/NC(=O)CNC(=O)C2COc3ccccc3O2)c(O)c1 (centres undefined)	69.1% (active)
COc1ccc(OC)c(S(=O)(=O)N(C)CC(=O)Nc2ccc3c(c2)OCO3)c1	4.6%
C=CCNS(=O)(=O)CC12CCC(CC1=O)C2(C)C (centres undefined)	5.2%
Cc1nc(SCc2cccc(C(=O)O)c2)nc2c1CCCC2	11%
CCCCN(CC)CCCNC(=O)Cn1nc(Cc2ccncc2)c2ccccc2c1=O	2.4%
Cc1ccccc1N=C1NC(=O)/C(=C/c2cccn2-c2cccc(C(=O)O)c2)S1	10.7%
COC(=O)c1nc2nc(-c3cccs3)cc(C(F)(F)F)n2n1	9.2%
CCc1ccc(C(O)(C(C)C)C(CN2CCOCC2)c2ccccc2)cc1 (centres undefined)	0.6%
COCCCN1C(=O)C(O)=C(C(=O)c2ccco2)C1c1cccc(Br)c1 (centres undefined)	7.1%
O=C(O)CNC(=S)N(Cc1ccccc1)Cc1ccccc1F	16.1%
CC(C)C(c1nnnn1C1CCCCC1)N1CCOCC1 (centres undefined)	0.1%
CCOc1ccccc1/C=C/C(=O)NCC(=O)N1CCC(N(C)C2CCCCC2C)CC1 (centres undefined)	9.7%
CC(C)(C)C(=O)Nc1cc2nn(-c3ccccc3)nc2cc1Cl	76.2% (active)
COc1ccc2oc(=O)c(C(C)=O)cc2c1	19.5%
Cc1ccc2nc(NC(=O)CSCc3ccccc3)sc2c1	-2.4%
O=C(N/N=C/c1cccc2ccccc12)c1cc(C2CC2)[nH]n1	10.5%
Cc1ccc2c(c1)sc(-c1ccc(N(C)C)cc1)[n+]2C	51% (active)
CCN1CCN(CC(=O)N2c3ccccc3Sc3ccccc32)CC1	21.1%

Structure (SMILES)	inhibition
Cc1c(NC(=O)NCc2ccccc2)c(=O)n(-c2ccccc2)n1C	-6.6%
COc1ccc(Nc2cc(Nc3ccc(OC)cc3)ncn2)cc1	-19.7%
CCCc1nc2ccccc2c(C(=O)OCC(=O)Nc2cccc(S(=O)(=O)N3CCOCC3)c2)c1CC	-4.4%
Cc1c(Br)c([N+](=O)[O-])nn1CC(=O)Nc1ccc2nc3n(c(=O)c2c1)CCCC3	17.3%
CCc1ccc(NC(=O)CN(C)S(=O)(=O)c2ccc3[nH]c(=O)oc3c2)cc1	9.7%
CC1CCc2sc3ncnc(N4CCN(C)CC4)c3c2C1 (centres undefined)	12.6%
Cc1ccc(C(=O)N2CCCC(Nc3ccc(C)c(C)c3)C2)c(=O)[nH]1 (centres undefined)	9.6%
O=C(Nc1ccncc1)c1c(F)c(F)c(F)c(F)c1F	8.8%
COc1cc(S(=O)(=O)N2CCCCCC2)ccc1-n1cnnn1	7.9%
CCCc1cc(C(=O)Nc2ccc(C(=O)c3ccc(C)cc3)cc2)n(C)n1	23.6%
O=C(CSCCO)Nc1ccc(C2CCCCC2)cc1	-8.8%
Cc1ccc(-c2cn3cc(C)ccc3n2)cc1	71.8% (active)
COc1ccc(OC)c(N2C(=O)CC(C(C)c3ccccc3)C2=O)c1 (centres undefined)	9.7%
Cc1oc(-c2ccc(Cl)cc2)nc1CN1CCCN(C(=O)c2ccco2)CC1	18.6%
BrC(=C\c1ccccc1)/C=N/Nc1nc(N2CCOCC2)nc(N2CCOCC2)n1	-54.1%
COc1ccc(Nc2nc3ccccc3nc2NS(=O)(=O)c2cccs2)cc1	37.8%
O=C(Nc1cc(S(=O)(=O)N2CCCC2)ccc1OCC(F)(F)F)c1ccccc1F	6.6%
Cc1ccc2[nH]c3c(NCc4ccccc4)ncnc3c2c1	39.4%
Cc1nn(-c2ccc(NC(=O)c3ccncc3)cc2)c(C)c1Cl	50% (active)
Oc1ccc(N=Nc2ccc3c(c2)OCCO3)c2ncccc12	-8.2%
O=C(CSc1ccc(Cl)cc1)N/N=C/c1ccc([N+](=O)[O-])o1	69.6% (active)
CCOc1ccc(N=C2NC(=O)S/C2=C\c2ccc(Cl)cc2)cc1	-11%
COc1ccc(CC(=O)Nc2nc(-c3ccc(F)c(F)c3)cs2)cc1	15.8%
COc1ccc(NC(=O)c2c(NC(=O)CNCc3ccco3)sc3c2CCC3)cc1	6.3%

Structure (SMILES)	inhibition
Cc1cccc(C(=O)Nc2nnc(S(=O)(=O)N3CCC(C)CC3)s2)c1	-3.6%
COc1ccc(NC(=O)CSc2ccc(-c3sc(C)nc3C)nn2)cc1	4.8%
Nc1ccc(Oc2cc(N)cc(Oc3ccccc3)c2)cc1	-93.4%
COc1ccc(CNc2ncnc3c2[nH]c2ccccc23)cc1	23.3%
O=C(Nc1ccc(N2CCCCC2)cc1)c1ccccn1	69.8% (active)
C/C(=N\NC(N)=S)C1=CCC2C3CC[C@H]4CC(O)CC[C@]4(C)C3CC[C@]12C (some centres undefined)	54.6% (active)
Cc1cc(C)n(C(C)CC(=O)N2CCc3ccccc32)n1 (centres undefined)	14.5%
COc1ccc(-n2cnnc2SCC(=O)c2ccc(S(=O)(=O)N3CCOCC3)cc2)cc1	2.6%
CCOC(=O)c1c(-c2ccccc2)csc1NC(=O)CSc1nnnn1C	12.2%
Cc1ncc(CO)c(CNc2ccc(Oc3ccccc3)cc2)c1O	50.4% (active)
O=C(N/N=C/c1ccccc1O)C1CC(=O)N(c2ccc(Cl)cc2)C1 (centres undefined)	47.3%
CN(C1=C(NC(=O)c2ccccc2)C(=O)c2ccccc2C1=O)C1CCS(=O)(=O)C1 (centres undefined)	-12.3%
CCCCCCCC(=O)NC(Nc1ccc(S(N)(=O)=O)cc1)C(Cl)(Cl)Cl (centres undefined)	22.9%
CCn1cc([N+](=O)[O-])c(C(=O)Nc2nc(-c3ccc(C)c(C)c3)c(C)s2)n1	13%
O=C(Nc1cnc2ccccc2c1)c1ccncc1	-72%
COc1cc2ccccc2cc1C(=O)Nc1ccc(NC(=O)c2cccs2)cc1	60.7% (active)
C#Cc1ccc([C@@H]2C=C(C(=O)Nc3ccccc3)O[C@H](OCC)[C@H]2CCCO)cc1	11.4%
O=C1CCCN2N=C(SCC(=O)N3CCCCC3)SC2=N1	5.8%
CC(=O)c1sc(-c2ccc(F)cc2F)nc1C	-0.7%
COC(=O)c1sccc1NC(=O)CSc1ccccc1NS(=O)(=O)c1ccc(Cl)cc1	28.6%
Cc1cc(=O)[nH]c(N/N=C/c2ccc(Cl)c([N+](=O)[O-])c2)n1	-5.5%
O=C(O)c1ccccc1C(=O)Nc1ccc(Oc2ccccc2)cc1	7.7%
COc1cccc(-c2nnc3sc(C4CCCCC4)nn23)c1	55.3% (active)
COc1cc(/C=C2\SC(=O)N(CC(=O)Nc3ccccc3F)C2=O)cc(Cl)c1O	18.4%

Structure (SMILES)	inhibition
COc1ccc(/C(N)=N/OC(=O)c2cccc([N+](=O)[O-])c2C)cc1OC	-8.3%
Cc1cccc(NC(=O)NCc2ccc3c(c2)cc(C)n3C)c1	10.6%
CC(=O)Nc1nc(C)c(C(C)=O)s1	-12.2%
FC(F)(F)c1ccc(N2CCN(c3cc(-c4ccccc4)nc4ncnn34)CC2)nc1	52% (active)
O=C(Nc1cccc2ccccc12)c1ccccc1Cl	-7.8%
C=CCn1c(SCc2ccc(Cl)cc2)nc2cc(C(=O)N3CCC(C(N)=O)CC3)ccc2c1=O	1.8%
O=C(NNC(=O)c1ccc[nH]1)Nc1cc(Cl)cc(Cl)c1	2.1%
O=C(O)c1ccccc1C(=O)Nc1ccc(Oc2cccc3ccccc23)cc1	61.3% (active)
Cc1ccc2nc(NC(=O)c3ccccc3F)sc2c1	-152%
O=[N+]([O-])c1ccc(CSc2nnc(Cc3ccccc3)o2)cc1	1.1%
CCN1C(=C2C(=O)c3ccccc3C2=O)C=Cc2ccccc21	2.2%
CC(C)(C)c1ccc(-n2ncc3c2CCCC3NC(=O)CCN2CCCCC2=O)cc1 (centres undefined)	17.1%
O=S(=O)(c1ccccc1)N1CCN(c2cc(-c3ccccc3)nc3ncnn23)CC1	43.4%
O=C(O)CC(NC(=O)c1cccc([N+](=O)[O-])c1)c1ccc2c(c1)OCO2 (centres undefined)	14.8%
COc1ccccc1CNC(=O)N1CCN(c2ccccc2C)CC1	71% (active)
COc1cc(OC)c(OC)cc1/C=C1/Cc2ccccc2C1=O	26.6%
O=C(NCCc1ccc(Cl)cc1)C1CCCN1C(=O)Nc1ccccc1 (centres undefined)	13.4%
CCOc1ccc(NC(=O)CC2C(=O)N(c3ccccc3)C(=O)N2CCc2cccs2)cc1 (centres undefined)	23.4%
Cc1cc(N2CCN(c3nc(-c4ccc([N+](=O)[O-])cc4)cs3)CC2)c2ccccc2n1	15.6%
Cc1ccccc1NC(=O)N1CCCC(c2nc(-c3ccc(F)cc3)no2)C1 (centres undefined)	7.4%
COc1ccccc1CNC(=O)N1CCN(c2ccccc2)CC1	8.6%
Cc1sc2ncnc(N[C@@H](CCC(=O)O)C(=O)O)c2c1C	2.8%
